# Assay results published in the supplement of paper PMC10338343.
# ± gives the standard deviation.
# Assays:
# [1] = system: MILI (PIWIL2) piRISC loaded with L1MC piRNA (26 nt); assay: pre-steady-state target cleavage rate (min^-1); guide: L1MC piRNA 5'p-UAACUAAAUACUAUGCAAGCUGUAGG; higher = faster piRNA-guided slicing of the target
# Procedure, shortened: (§1)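 In Cleave-'n-Seq, a transcribed, DNA-blocked target RNA library (0.1 nM) was combined with 1 nM active affinity-purified piRISC bearing one synthetic guide, with or without 500 nM GTSF1 partner protein. Reactions ran in HEPES–potassium acetate buffer at 33 °C for 0–8 or 0–960 min. Uncleaved targets were sequenced and normalised to depth and to weakly complementary targets, three trials were pooled, and k3 was capped at 0.0001 min^-1. The pre-steady-state cleavage rate was obtained by fitting a burst-and-steady-state model.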
# [2] = system: EfPiwi piRISC loaded with L1MC piRNA (26 nt); assay: pre-steady-state target cleavage rate (min^-1); auxiliary factor: 500 nM Ephydatia muelleri Gtsf1; guide: L1MC piRNA 5'p-UAACUAAAUACUAUGCAAGCUGUAGG; MIWI and MILI are mouse PIWI proteins and EfPiwi is from a freshwater sponge; tags in brackets are library labels; higher = faster piRNA-guided slicing of the target
# Procedure, shortened: as §1
# [3] = auxiliary factor: 500 nM mouse GTSF1
# [4] = auxiliary factor: none (no GTSF1)
Sequence,"pre-steady-state target cleavage rate [1, 3]","pre-steady-state target cleavage rate [1, 4]",pre-steady-state target cleavage rate [2]
UCCUGGAACAGCUUGCAAAGUAUUUAGUUA,0.135 ± 0.0089,0.00796 ± 0.0019,0.0333 ± 0.0089
UCCUGGAACAGCUAGCAUAGUAUUAAGUUA,0.192 ± 0.015,0.00356 ± 0.0025,0.0146 ± 0.0061
UCCUCGAACAGCUUGCAUAGUAUUUAGUAA,0.242 ± 0.015,0.00453 ± 0.0022,0.0173 ± 0.0064
UCCUGCUACACGUUGCAUAGUAUUUAGUUA,0.289 ± 0.026,0.0118 ± 0.0026,0.0175 ± 0.0063
UCCUGGAAGUCCUUGCAUAGUAUUUAGUUA,0.159 ± 0.018,0.00649 ± 0.0018,0.0092 ± 0.0031
UCCUCCUACAGCAUGCAUUGUAUUUAGUUA,0.217 ± 0.015,0.0102 ± 0.0027,0.0134 ± 0.0043
UCCUGGAUGUCCUUGCAUAGUAUUAAGUUA,0.116 ± 0.019,0.00289 ± 0.0026,0.00404 ± 0.0034
UCCUGGAUGAGCUUGGAUAGUAAUUAGUUA,0.1 ± 0.02,0.00311 ± 0.0026,0.00302 ± 0.0021
UCCUCCUACGGCUUGCAUAGUAUUUAGUUA,0.298 ± 0.018,0.0137 ± 0.004,0.0667 ± 0.017
UCCUGGAACAGGUUGCAUAGUAUUAAGUUA,0.213 ± 0.023,0.00415 ± 0.0022,0.00329 ± 0.0021
UCCUCCUACUGCUUGCAUAGAAUUUAGUUA,0.0415 ± 0.0062,0.00232 ± 0.002,0.00761 ± 0.0021
UCCUCCUACAGCUUGCAAAGUUUUUAGUUA,0.0169 ± 0.0064,0.00334 ± 0.0023,0.00281 ± 0.0022
UCCUGGAUCAGCUUCAUAGUAUUUAGUUA,0.235 ± 0.012,0.00548 ± 0.0028,0.00789 ± 0.0033
UCCUCCAUGAGCUUGCAUAGUAUUUAGUAA,0.169 ± 0.018,0.00406 ± 0.0021,0.00588 ± 0.0024
UCCUGGAUGUGCUUGCAAAGUAUUUAGUUA,0.0492 ± 0.011,0.00756 ± 0.0024,0.00905 ± 0.0036
UCCUCCUACAGCUUGCAUAGUAUAUUAGUUA,0.282 ± 0.019,0.00588 ± 0.0024,0.0567 ± 0.019
UCCUGGAUGAGCUUGCAUUGUAUUAAGUUA,0.0879 ± 0.017,0.00381 ± 0.0027,0.0041 ± 0.0035
UCCUGGAUCAGCAUGCAUUGUAUUUAGUUA,0.15 ± 0.014,0.00792 ± 0.0027,0.00421 ± 0.0021
UCCUCCUACGCUUGCAUAGUAUUUAGUUA,0.301 ± 0.013,0.0071 ± 0.0018,0.0821 ± 0.021
UCCUGGAUCAGCUUGCAAAGUUUUUAGUUA,0.00906 ± 0.0052,0.0042 ± 0.0022,0.00491 ± 0.0036
UCCUGGAUGAGCUGGCAUAGUAUUUAGUUA,0.185 ± 0.016,0.0101 ± 0.0034,0.0103 ± 0.0035
UCCUGCUACAGGUUGGAUAGUAUUUAGUUA,0.204 ± 0.018,0.00926 ± 0.0025,0.00793 ± 0.0027
UCCUGGUACUGCUUGCAUAGUAUUUAGUUA,0.174 ± 0.023,0.0139 ± 0.0037,0.0105 ± 0.0034
UCCUGGUACAGCUUGCAUAGUAUUUAGUUA [g2:g24:cont:t1A],0.277 ± 0.018,0.0215 ± 0.0056,0.0865 ± 0.024
UCCUGGAUGUCCUUGCAUAGUCUUUAGUUA,0.0269 ± 0.0075,0.00468 ± 0.0022,0.00326 ± 0.0014
UCCUGCUACAGCUUGCAUUGUAAUUAGUUA,0.201 ± 0.024,0.00494 ± 0.0018,0.00519 ± 0.0025
UCCUGUUACAGCUUGCAUAGUAUUUAGUUA,0.328 ± 0.018,0.0102 ± 0.0034,0.231 ± 0.07
